# Compound activity (PubChem BioAssay)
# DAX1 inh-1 – DAX1 (NR0B1) inhibitors, primary screen, cell-based, HEK293, Gal4-DAX1, luciferase luminescence | Nuclear receptor subfamily 0 group B member 1 (Homo sapiens), P51843 | 340,000 compounds, 0.99% hits | HEK293 Gal4-DAX1 luciferase reporter | inhibition, % at 6.75 µM;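 active = inhibition above the mean over all tested compounds plus 3 SD, cut at about 4.2% in these data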;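 note: 0% = DAX1-transfected cells with DMSO and 100% = empty-vector control cells with DMSO; inhibition shows as a rise in luminescence from relieved DAX1 repression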
# Target sequence (P51843 207-470 limits assumed): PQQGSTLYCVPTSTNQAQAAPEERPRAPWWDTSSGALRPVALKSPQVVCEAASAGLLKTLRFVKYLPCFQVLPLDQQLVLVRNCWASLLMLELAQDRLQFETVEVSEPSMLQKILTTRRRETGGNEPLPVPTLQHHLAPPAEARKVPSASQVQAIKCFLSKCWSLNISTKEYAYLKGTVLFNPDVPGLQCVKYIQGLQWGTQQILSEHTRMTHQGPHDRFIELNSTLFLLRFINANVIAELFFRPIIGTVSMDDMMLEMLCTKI
# ssDAF12 agonist – S. stercoralis DAF-12 nuclear receptor activators, primary screen, cell-based, luminescence, HEK293, GRIP1 co-expression, lit1-tk-luc; HEK293 ssDAF-12/GRIP1 lit1-tk-luc reporter; % of 3 µM dafachronic acid response; Nuclear hormone receptor DAF-12 (Strongyloides stercoralis); activation, % at 6.8 µM; 370,000 compounds, 1% hits;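 active = activation above the mean over all tested compounds plus 3 SD, cut at about 0.9% in these data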;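 note: 0% = DMSO-only wells and 100% = 3 µM delta7-dafachronic acid wells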
# hgDAF12 agonist – H. glycines DAF-12 receptor agonists, primary screen, cell-based, luminescence, HEK293, GAL4 fusion, UAS-luciferase | HEK293 GAL4-hgDAF12 UAS-luciferase reporter, agonist luminescence; normalized to butyrate control | activation, % at 6.8 µM | 370,000 compounds, 1.8% hits;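 active = activation above a cutoff set at the mean of all screened compounds plus 3 SD, cut at about 10% in these data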;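 note: 0% = DMSO wells and 100% = sodium butyrate wells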
# SMARCA2 act – SMARCA2 (BRM) function activators, primary screen, cell-based, luminescence, high throughput. 370,000 compounds, 1% hits. MG213 cells, MMTV-luciferase reporter, dexamethasone, overnight. activation, % at 9.1 µM. AID 652017, 2013; in the data active = activation above about 7.8%;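 note: 0% = vehicle wells and 100% = reference activator wells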
# DAX1 inh-2 – DAX1 (NR0B1) inhibitors on StAR promoter, primary screen, cell-based, luminescence, SF-1 (NR5A1), full-length DAX-1; HEK293T StAR-luciferase reporter, SF-1/DAX-1 repression relief; inhibition, % at 6.8 µM; 370,000 compounds, 1.1% hits;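 active = inhibition above the mean over all tested compounds plus 3 SD, cut at about 3.6% in these data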;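 note: 0% = DAX-1 cells with DMSO and 100% = cells lacking DAX-1 with DMSO; higher inhibition means more luminescence from relief of DAX-1 repression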
# hcDAF-12 act – H. contortus DAF-12 nuclear receptor activators, primary screen, cell-based, luminescence, HEK293, lit1-tk-luc reporter | HEK293 hcDAF-12 lit1-tk-luc reporter; 0% DMSO, 100% Δ7-dafachronic acid | activation, % at 6.8 µM | 370,000 compounds, 1.4% hits;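 active = activation above the mean of all tested compounds plus 3 SD, cut at about 5.5% in these data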;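 note: 100% = response to 3 µM Δ7-dafachronic acid high control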
# SMARCA2 conf – SMARCA2 (BRM) function activators, confirmation, cell-based, luminescence, triplicate | 3,500 compounds, 30% hits | activation, % at 9.1 µM | MG213 cells, MMTV-luciferase with dexamethasone, overnight; MG213 cells expressing E1A, Rb sequestered; DMSO wells 0%, reference activator 100% | shares compounds with SMARCA2 act;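 active = activation above its plate's cutoff, the mean activation of tested wells plus 3 SD, cut at about 7.9% in these data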
# GAL4-VP16 Luc – GAL4-VP16 luciferase reporter activation, counter-screen for SMARCA2 (BRM) activator project, cell-based, pG5luc, luminescence, high throughput. shares compounds with SMARCA2 act. activation, % at 9.1 µM. 3,500 compounds, 41% hits. HEK293 GAL4-VP16 pG5luc reporter; scaled: DMSO wells 0%, SAHA wells 100%. AID 686939, 2013;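 active = activation above the solvent-only control well mean plus 3 SD, averaged across control plates, cut at about 5.2% in these data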
# LXR ag – LXR agonists, Gal4 luciferase reporter, confirmation, counter-screen for hcDAF-12 agonist project, cell-based, luminescence, HEK293, H. contortus campaign. activation, % at 6.8 µM. shares compounds with hcDAF-12 act. 3,400 tested, under 10 active. HEK293 Gal4-LXR tk-luc reporter, 24 h; normalized: DMSO 0%, positive control 100%;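 active = mean percent activation of the reporter above a cutoff set as the average over tested compounds plus their standard deviation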
# Target sequence (P55055 whole entry, looked up, the tested form may be a part): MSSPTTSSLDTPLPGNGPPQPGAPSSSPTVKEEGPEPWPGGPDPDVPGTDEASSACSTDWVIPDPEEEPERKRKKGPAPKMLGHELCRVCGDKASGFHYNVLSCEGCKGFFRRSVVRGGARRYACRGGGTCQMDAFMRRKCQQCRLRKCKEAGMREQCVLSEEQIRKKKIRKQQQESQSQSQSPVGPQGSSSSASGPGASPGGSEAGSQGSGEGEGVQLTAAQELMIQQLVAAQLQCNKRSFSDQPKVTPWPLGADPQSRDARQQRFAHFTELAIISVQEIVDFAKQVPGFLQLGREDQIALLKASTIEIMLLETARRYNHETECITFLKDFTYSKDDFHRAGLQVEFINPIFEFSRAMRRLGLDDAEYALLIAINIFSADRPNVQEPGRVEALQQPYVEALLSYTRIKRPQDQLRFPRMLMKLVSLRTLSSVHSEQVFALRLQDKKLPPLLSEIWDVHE
# hcDAF12 conf – H. contortus DAF-12 receptor agonists, confirmation, cell-based, luminescence, HEK293, lit1-tk-luc, triplicate | HEK293 hcDAF-12 lit1-tk-luc reporter; % of Δ7-dafachronic acid response | activation, % at 6.8 µM | 3,400 compounds, 61% hits | shares compounds with hcDAF-12 act;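 active = mean activation across triplicate tests above the threshold derived from the earlier primary screen, cut at about 5.5% in these data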;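 note: 0% = DMSO only wells and 100% = 3 µM Δ7-dafachronic acid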
# hgDAF12 conf – H. glycines DAF-12 receptor agonists, confirmation, cell-based, luminescence, HEK293, GAL4-LBD fusion; shares compounds with hgDAF12 agonist; activation, % at 6.8 µM; HEK293 GAL4-hgDAF12 luciferase reporter, agonist mode; percent of butyrate response; 3,300 compounds, 80% hits;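 active = mean activation over triplicate wells above the hit cutoff derived from the earlier primary screen, cut at about 11% in these data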;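 note: 0% = DMSO low control and 100% = 2 mM sodium butyrate high control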
# LXRb DAF12 ctr – LXR agonists, Gal4 luciferase reporter, confirmation, counter-screen for hgDAF-12 agonist project, cell-based, luminescence, HEK293, H. glycines campaign; 24 h; 3,300 tested, under 10 active; activation, % at 6.8 µM; shares compounds with hgDAF12 agonist;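 active = mean activation of the triplicate above a set limit carried over from the primary screen, none filed active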
# * = called active by the depositor; . = no result shown. Sampled rows, rich in hits. Any-hit rate of the full collection: about 4.8%.
SMILES,DAX1 inh-1,ssDAF12 agonist,hgDAF12 agonist,SMARCA2 act,DAX1 inh-2,hcDAF-12 act,SMARCA2 conf,GAL4-VP16 Luc,hgDAF12 conf,LXRb DAF12 ctr,others
CC(=O)c1ccc(-c2cnc3c(NC=O)cc(-c4ccc(N5CCN(C)CC5)cc4)cn23)cc1,.,-0.1,16.6*,11.8*,0.6,1.5,16.0*,4.1,9.6,0.2,
COc1cccc(C(=O)Nc2cccc(NC(=O)c3cccs3)c2)c1,-1.4,-1.5,-0.4,-1.1,-0.3,-0.2,.,.,.,.,
O=C(CS(=O)(=O)c1ccccc1)N1CCc2ccccc21,2.0,1.9*,21.2*,10.1*,2.6,12.7*,8.5*,9.8*,16.6*,0.6,LXR ag=0.7;hcDAF12 conf=9.1*
O=C(Nc1cccc(Cl)c1)c1cnn2cccnc12,1.5,0.3,17.1*,8.1*,3.5,7.7*,8.3*,12.0*,13.7*,0.8,LXR ag=1.2;hcDAF12 conf=7.5*
CN(C)c1ccc(N=Nc2cccc3ccoc23)cc1,6.5*,1.6*,19.2*,9.8*,3.3,16.5*,7.8,11.5*,20.4*,1.0,LXR ag=1.0;hcDAF12 conf=9.0*
O=C1C2C3CCC(C3)C2C(=O)N1CNc1ccccc1 (stereo unspecified),-0.3,-0.8,3.1,0.6,-0.4,-1.6,.,.,.,.,
C=CCN=C1NC(c2ccc(C(F)(F)F)cc2)C(C(=O)OC)=C(C)N1C (stereo unspecified),.,-1.2,1.6,-2.9,-0.7,-0.9,.,.,.,.,
Cc1ccccc1-c1cccc2c3c([nH]c12)[C@@H]1C[C@H]2[C@@H](CN1CC3)[C@H](C)ON2C,.,-1.2,-3.7,-1.5,0.3,-1.3,.,.,.,.,
CN(C)S(=O)(=O)c1ccc2nc(COCc3nc4ccc(S(=O)(=O)N(C)C)cc4[nH]3)[nH]c2c1,.,-1.3,2.5,.,.,3.1,.,.,.,.,
CN(Cc1ccccc1F)C(=O)Cn1c(-c2cncs2)nc2ccccc21,.,-0.7,1.5,-1.2,-0.8,-2.1,.,.,.,.,
CC(=O)C1(C(=O)N2CCOCC2)CC(c2ccccc2C(F)(F)F)=NO1 (stereo unspecified),.,-0.8,3.4,0.0,-0.3,-1.6,.,.,.,.,
COCCNc1oc(/C=C/c2ccccc2)nc1C#N,3.5,0.7,9.9,1.4,1.5,4.3,.,.,.,.,
O=C(Nc1ccc2ccccc2c1)c1cccc(F)c1,4.2,0.3,13.8*,9.4*,2.7,8.9*,3.4,10.6*,16.3*,0.8,LXR ag=1.4;hcDAF12 conf=7.3*
O=C(OC12CCCN(C1)/C(=C/c1ccc(Cl)cc1)C2)c1cccc(F)c1 (stereo unspecified),.,-0.9,3.6,-0.3,-0.8,-1.5,.,.,.,.,
O=C(CCc1nc2ccccc2s1)NCc1ccccc1F,-0.5,-0.8,-1.9,-1.7,0.0,2.4,.,.,.,.,
O=C(/C=C/c1ccccc1Cl)Nc1ccc2c(c1)C(=O)NC2=O,-0.3,-1.7,2.4,-6.8,0.0,-1.7,.,.,.,.,
Cc1ccc2cc(NC(=O)c3cccc(F)c3)ccc2n1,2.6,0.5,14.6*,8.1*,2.9,8.2*,18.7*,4.7,19.8*,0.8,LXR ag=1.3;hcDAF12 conf=4.5
COc1ccc(-n2c(Cc3cc(=O)[nH]c(=O)[nH]3)nnc2SCC(=O)N2CCC(C)CC2)cc1,1.9,-1.4,-1.1,-1.0,0.4,-0.2,.,.,.,.,
COC(=O)c1c(C)oc(C)c1S(=O)(=O)N1CCCCC1,1.0,-1.7,-0.6,-2.3,-0.6,-1.9,.,.,.,.,
O=C1C2C3C=CC(C4CC34)C2C(=O)N1/N=C/c1ccc(-c2ccc(F)cc2[N+](=O)[O-])o1 (stereo unspecified),0.1,-0.8,0.7,-2.2,0.0,0.2,.,.,.,.,
COc1ccc(CNc2nc3ccccc3n2C)c(O)c1,3.5,0.1,17.2*,8.1*,4.5*,3.6,9.3*,7.3*,20.6*,0.7,
CC(C)(C)S(=O)(=O)N1C[C@@H]2CC(=O)C=C2[C@H]1CCO,.,-0.5,2.2,-7.3,1.6,0.1,.,.,.,.,
CCOC(=O)C(CNc1ccc(OCc2ccccc2)cc1)NC(=O)c1ccccc1 (stereo unspecified),.,-0.7,8.9,1.4,0.6,2.8,.,.,.,.,
CCCCCCC(=O)NC1CCCCN(Cc2ccc(C)cc2)C1=O (stereo unspecified),.,-0.6,3.7,-2.1,-1.7,-0.2,.,.,.,.,
COc1ccccc1N1CCN(C2=Nc3cccc4cccc2c34)CC1,-0.1,-0.3,13.5*,9.2*,4.0*,-1.1,21.8*,6.5*,7.9,0.4,
C/C(=N\NC(=O)c1ccn(C)n1)c1cccc(NC(=O)c2ccc(C)s2)c1,1.9,-0.5,14.5*,15.6*,1.3,1.4,8.0*,6.0*,6.7,0.2,
CCOc1ccc2nc(NC(=O)COC)sc2c1,0.2,0.9,14.2*,8.0*,4.5*,2.2,14.8*,12.8*,16.5*,0.8,
